# Assay outcomes deposited in PubChem BioAssay by The Scripps Research Institute Molecular Screening Center.
# M1 PAM = potentiates human M1 receptor response to acetylcholine; P11229; CHO-K1 hM1, Fluo-8 calcium fluorescence, ACh EC20; 0% = ACh EC20, 100% = maximal ACh; activation, % at 3 µM; 0.088% of 360,000 active; in the data active = activation above about 19%, passing the limit was not always enough
# Target sequence (P11229 whole entry, looked up): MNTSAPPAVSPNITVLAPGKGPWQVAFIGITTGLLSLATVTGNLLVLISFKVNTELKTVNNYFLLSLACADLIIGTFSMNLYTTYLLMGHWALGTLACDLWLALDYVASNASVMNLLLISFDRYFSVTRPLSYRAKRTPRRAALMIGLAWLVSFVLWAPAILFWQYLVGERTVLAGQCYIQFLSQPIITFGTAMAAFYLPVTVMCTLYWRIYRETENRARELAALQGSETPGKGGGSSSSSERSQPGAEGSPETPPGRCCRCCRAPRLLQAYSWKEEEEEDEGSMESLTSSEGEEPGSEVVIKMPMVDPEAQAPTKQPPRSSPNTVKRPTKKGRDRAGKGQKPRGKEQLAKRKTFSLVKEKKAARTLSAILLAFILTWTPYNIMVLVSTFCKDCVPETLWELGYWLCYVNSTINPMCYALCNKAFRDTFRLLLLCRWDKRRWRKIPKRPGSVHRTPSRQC
# M1 ag = human M1 muscarinic receptor agonism. P11229. CHO-K1 hM1, Fluo-8 calcium fluorescence, agonist mode; 0% DMSO, 100% acetylcholine EC100. activation, % at 3 µM. 0.33% of 360,000 active;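 active = activation above the run's mean compound activation plus 3 SD, cut at about 16% in these data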;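 note: peak over basal fluorescence ratio within a 140 s kinetic read after compound addition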
# M1 antag = human CHRM1 antagonism | P11229 | CHO-K1 hM1, Fluo-8 calcium fluorescence, ACh EC80 antagonist | inhibition, % at 3 µM | 1.3% of 360,000 active | AID 588852;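 active = percent inhibition above its own plate's cutoff, namely the mean of that plate's compound wells plus 3 SD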;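 note: peak over basal fluorescence ratio during 140 s after agonist addition; 0% = ACh EC80 plus DMSO and 100% = DMSO alone without agonist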
# M1 ag parental = M1 agonist counterscreen hit in parental CHO-K1 cells; Fluo-8 calcium fluorescence; scaled to maximal ATP response, vehicle zero; activation, % at 3 µM; 0.48% of 360,000 active; in the data active = activation above about 15%;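 note: untransfected CHO-K1 host cells lacking M1 receptor as counterscreen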
# CHO-K1 Ca PAM = counter-screen for M1 PAMs: effect in parental CHO-K1 cells; AID 602247; activation, % at 3 µM; 0.02% of 360,000 active; ATP EC20, Fluo-8 calcium fluorescence; 0% at ATP EC20, 100% at ATP max;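 active = activation above the run cutoff, the mean activation of all test compounds plus 3 SD, cut at about 40% in these data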;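 note: peak over basal fluorescence ratio in a 140 s read after ATP addition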
# CHO-K1 Ca antag = M1 antagonist counterscreen hit in parental CHO-K1 cells | ATP-induced calcium, Fluo-8 fluorescence | inhibition, % at 3 µM | 0.6% of 360,000 active;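 active = inhibition above a per-plate cutoff, the plate's mean sample inhibition plus 3 SD, cut at about 24% in these data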;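 note: 0% = DMSO plus EC80 ATP and 100% = DMSO alone without ATP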
# Numbers without * were called inactive. A selection: hits, their analogues and other compounds. The true share with any hit is near 2.3%.
SMILES,M1 PAM,M1 ag,M1 antag,M1 ag parental,CHO-K1 Ca PAM,CHO-K1 Ca antag
COc1cccc(C(=O)OC(C)CN2CCCC2)c1 (centres undefined),-20,-8,39*,0,0,-2
CC(C)OC(=O)Nc1ccc2c(c1)N(C(=O)N1CCN(C)CC1)c1ccccc1CC2,-23,2,78*,2,8,-6
COC(=O)c1cc(S(=O)(=O)N2CCC(c3cc(OC)ccc3OC)C2)c[nH]1 (centres undefined),-11,5,23,16*,-7,10
O=C1c2ccccc2C(O)N1Cc1ccc2c(c1)OCO2 (centres undefined),-11,0,28*,4,-9,15
COc1ccc(-c2ccc(C(=O)NCc3ccc(F)c(F)c3)c3occc23)c(C)c1,-4,-5,3,3,15,-11
O=S(=O)(c1cccc(COc2ccc(Cl)cc2Cl)c1)N1CCOCC1,6,-2,-12,3,11,-7
CCC(=O)Nc1ccc(NC(=S)NC(=O)/C=C/c2ccco2)cc1,14,-2,-18,1,17,-1
Cc1cc2ccccc2n1CCNCc1c(C(=O)N2CCOCC2)nc2ccccn12,3,-1,-14,11,12,24*
O=C(Nc1cccnc1)Nc1cc(Cl)cc(Cl)c1,-3,6,15,14,-13,37*
CC/C(CC(C)(C)c1ccccc1)=N\O,7,-3,-4,0,22,-15
COc1ccc(NC(=O)Nc2cccc3c2O[C@H](CN(C)C(=O)Nc2ccc4c(c2)OCO4)[C@@H](C)CN([C@H](C)CO)C3=O)cc1,-23,-4,33*,4,-8,-5
C=C(CCO)C1=CCN(S(=O)C(C)(C)C)[C@H]1CCO (some centres undefined),10,-2,-5,1,11,11
O=C(Nc1ccc(Oc2ccccc2)cc1)c1csc([C@@H]2O[C@H](CO)[C@@H](O)[C@H]2O)n1,-14,1,34*,6,4,2
O=C(Nc1ccc(Cl)cc1)N(CCCN1CCOCC1)Cc1cccs1,-12,-9,5,1,-4,3
COc1ccc(C(CNC(=O)Cc2ccccc2Cl)N2CCCCC2)cc1 (centres undefined),-28,-10,38*,1,-3,-10
COC(=O)c1ccc(CN2CCC(CO)(Cc3ccccc3Cl)CC2)cc1,-5,19*,52*,1,5,12
O=[N+]([O-])/C(=C\Nc1ccc(F)cc1F)S(=O)(=O)c1ccccc1,-5,-4,-2,1,-3,-16
COCCN(Cc1ccc(C)cc1)C(=O)[C@H]1O[C@@H](n2ccc(=O)[nH]c2=O)[C@H](O)[C@@H]1O,3,-2,-4,0,8,7
Cn1ccnc1C1CCCCN1Cc1nc(Cc2cccc(C(F)(F)F)c2)no1 (centres undefined),-33,-13,54*,1,26,-19
CC(=C/c1ccccc1)/C=N/n1c(-c2ccncc2)n[nH]c1=S,5,30*,-1,0,0,-4
Cn1c(=O)c(C(=O)COc2ccc(C#N)cc2)c(N)n(Cc2ccccc2)c1=O,-6,28*,9,34*,2,-6
COc1ccc(/C=C/S(=O)(=O)NCc2ccccc2)cc1OC,1,-3,7,0,-3,14
CN(C)CCCN1c2ccc3ccccc3c2Sc2cccc(Cl)c21,5,0,0,0,-5,7
CCc1nc2c(OCc3ccc(Cl)cc3)cccn2c1N(C)C(=O)c1ccc(C)cc1,-22,-10,19,0,4,-5
Cn1nc(C(F)(F)F)c(C(=O)Nc2ccc(F)cc2F)c1Sc1cccc(C(F)(F)F)c1,-16,-4,34*,1,-6,-10
SMILES,M1 PAM,M1 ag,M1 antag,M1 ag parental,CHO-K1 Ca PAM,CHO-K1 Ca antag
CCN(CC)CCNC(=O)c1ccc(NC(=O)c2ccc(Cl)c(S(=O)(=O)N3CCCCCC3)c2)cc1,-25,-7,100*,0,5,-14
C[C@@H]1CN([C@H](C)CO)C(=O)Cc2cc(NC(=O)Nc3ccccc3)ccc2O[C@@H]1CN(C)Cc1ccc2c(c1)OCO2,-9,-13,8,0,11,-28
Cc1cc(C(=O)N2CCC2(C)C(=O)NS(=O)(=O)c2ccc(Cl)cc2)nn1C (centres undefined),14,-2,-27,0,15,1
Cc1ccc2nc(/C(C#N)=C\c3ccc(N4CCOCC4)o3)[nH]c2c1,-12,31*,20,8,-10,11
CC(C)(C)OC(=O)CNC(=O)c1[nH]cnc1C(=O)NCCCCCN,2,-7,2,0,2,-6
CCN(CC)CCNC(=O)c1ccc(NC(=O)c2cccc(S(=O)(=O)N3c4ccccc4CC3C)c2)cc1 (centres undefined),-23,-6,100*,0,-26,13
COc1cc(OC)c2c(-c3cccc(-c4ccc(F)c(Cl)c4)c3)cc(=O)oc2c1,-4,-3,1,1,40,-26
C=CCc1ccc(OCCCCOc2ccc(C(=O)O)cc2)c(OC)c1,-5,-8,1,3,3,5
O=S(=O)(Nc1ccc(Nc2ccccc2)cc1)c1ccc(F)cc1,9,0,-10,-1,-26,24*
CS(=O)(=O)N(CC(=O)O)c1cc(C(F)(F)F)ccc1Cl,13,1,-8,0,-1,-12
O=C(NCC1CCCO1)c1cccc2c1C(=O)c1ccc(N3CCC(Cc4ccccc4)CC3)cc1S2(=O)=O (centres undefined),-23,17*,38*,17*,-3,12
O=C(c1ccc(Br)o1)N1CCN(C23CC4CC(CC(C4)C2)C3)CC1,-22,-6,67*,0,-12,13
Cc1c(C(=O)NCc2ccc(C(C)C)cc2)sc(=O)n1Cc1ccc(S(=O)(=O)N(C)C)cc1,-21,0,34*,7,-1,9
CC(C(=O)Nc1ccc2c(c1)OCCO2)c1ccc([N+](=O)[O-])cc1 (centres undefined),-2,42*,6,17*,12,-1
O=C(Nc1ccccc1)Nc1ccc2nnsc2c1,-21,5,59*,18*,-11,25*
CC1=C(C(=O)N(C)C)CC(CC(=O)NCCCCc2ccccc2)C(=O)N1CCCN1CCCC1=O (centres undefined),27*,5,-23,1,20,-19
O=C(NCc1ccccn1)C1CCCN(S(=O)(=O)c2cc(Cl)ccc2Cl)C1 (centres undefined),8,-3,-5,0,5,-5
Fc1cccc(NC(=S)NCCc2ccccc2)c1,-6,-3,10,5,6,11
C[N+]1(CC(O)c2ccccc2)CCCCCC1 (centres undefined),-9,-9,3,0,0,-6
